Our source for the growth values is PubChem BioAssay (NCI).

Compounds without any hit were thinned out: in the full panel of roughly 83,000, 20% have a hit.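 Cell lines were cultured in 96-well plates, exposed to a single compound concentration, and assessed for percent growth 48 hours later.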 Values without a mark were called inactive. Active and inactive are the calls of the source.

In the assay the test system is M14 melanoma. Put plainly: NCI-60 one-dose screen, 48 h (100 = growth as untreated, 0 = no growth, -100 = all killed). As to conditions: 10 µM unless noted. On the procedure: Growth inhibition of the M14 human tumor cell line is measured as a screen for anti-cancer activity. Cells are grown in 96 well plates and exposed to the test compound for 48 hours. Compounds are tested at a single concentration, which is 10^-5 M for most compounds. The reported endpoint is percent growth (GI% or GIPRCNT), where numbers from 0 - 100% represent growth inhibition, and numbers from -100% - 0 represent cell death. For example, a value of 40 represents 60% growth inhibition. A value of 0 means no net growth occurred over the course of the experiment. A value of -40 indicates 40% of cells at the beginning of the experiment died by the end of the experiment. A value of -100 means all cells are dead at the end of the experiment.
NCI-60 Human Tumor Cell Lines Screen was performed using the standard one-dose NCI protocol, which is described in more detail at https://dtp.cancer.gov/discovery_development/nci-60/default.htm.
Compounds with GIPRCNT values below 10 were considered active. Activity score was based on GIPRCNT using the following formula: […]
Score is 0 for GIPRCNT values of 100 or above, 50 for GIPRCNT values of 0, and 100 for GIPRCNT values of -100.
On to `O=C(NNc1ccccc1)OCc1ccccc1`, for which the growth was 17.6%.

`CN(C)c1ccc(/C=C/c2ccnc3ccccc23)cc1`: the growth is 44.3%.

Regarding `COc1cc([C@@H]2c3cc4c(cc3[C@H](OC3OC5COC(c6ccccc6)OC5C(O)C3O)[C@H]3COC(=O)[C@H]23)OCO4)cc(OC)c1OC` (stereo not given in full), the growth is 33.2%.

As to `O=C(CCl)N(c1ccccc1)c1ccccc1`, the growth is 95.9%.

On to `N#CCc1cccc2ccccc12`, for which the growth was 109%.

For the compound `O=C(c1ccccc1)C(O)C(Br)(CBr)c1ccccc1` (stereo not given), the growth is 82.6%.

Turning to `S=C(SSC(=S)N1CCOCC1)N1CCOCC1`, the growth was 55.5%.

In the case of `NC(=S)N/N=C\c1nccc2c(N)cccc12`, the growth is -34.8% (active).

Turning to `c1csc(-c2[nH]nc3c2CCc2ccccc2-3)c1`, the growth is 107%.

Consider `CC(O)C(O)C(O)C(O)C(O)C(=O)NNc1ccccc1` (stereo not given), for which the growth is 85%.

Take `CSc1nc(C)c(C(=O)CCN2CCN(c3ccccn3)CC2)s1`: the growth is 99.9%.

Regarding `Nc1nc2ncc(CNc3ccc(C(=O)NC(CCC(=O)NC(CCC(=O)NC(CCC(=O)NC(CCC(=O)NC(CCC(=O)O)C(=O)O)C(=O)O)C(=O)O)C(=O)O)C(=O)O)cc3)nc2c(=O)[nH]1` (stereo not given), the growth was 107%.

Regarding `CCN1/C(=C/C(C)=C/c2sc3ccc4ccccc4c3[n+]2CC)Sc2ccc3ccccc3c21`, the growth was -79.8% (active).

For the compound `Cc1ccc(N2C(=O)C=CC2=O)cc1`, the growth was 101%.

For `CC(C)=CCCC(C)C1=C(O)C(=O)C(C)=CC1=O` (stereo not given), the growth is 107%.

As for `Cc1cc(C(N)=O)cc(C)c1C(=O)OCCCl`, the growth was 108%.

Take `O=C1C(=O)c2cc([N+](=O)[O-])ccc2-c2ccccc21`: the growth is -90.2% (active).

Consider `C/C=C/c1cc2c(c(=O)o1)C(=O)[C@@H](O)[C@H](C)O2`, for which the growth was -3.06% (active).

Take `CCCCCCCCCCCCNCCCc1ccccc1`: the growth was 52%.

Consider `Oc1ccc2ccccc2c1N=Nc1ccccn1`, for which the growth is 15.6%.

`CCOC(=O)C1(C)CCCC1N` (stereo not given): the growth was 106%.

Turning to `CCC1C[N+]2=C(c3cc(OC)c(OC)cc3CC2)c2c1cc1n2CCc2cc(OC)c(OC)cc2-1` (stereo not given), the growth was 36.1%.

`c1ccc(-c2cccc(-c3ccccn3)n2)nc1`: the growth is -17.8% (active).

For `CCc1cccc(CC)c1N1C(=O)C=CC1=O`, the growth was 86.6%.

On to `O=C1C=CC(=O)N1c1cc(Cl)c(Cl)cc1Cl`, for which the growth is 103%.

In the case of `CCOc1ccc(C(CN2CCOCC2)C(C)=O)cc1OC` (stereo not given), the growth is 93.8%.

For the compound `Cc1cc(=O)oc2cc(O)cc(O)c12`, the growth is 102%.

In the case of `Oc1ccc2ccccc2c1N=Nc1nccs1`, the growth was 26.3%.

For `C/C(=N\NC(=S)N1CC2CCC(CC2)C1)c1ccccn1`, the growth is -32.4% (active).

As for `[Cl-].[Rh+3].c1ccc(-c2ccnc3c2ccc2c(-c4ccccc4)ccnc23)cc1.c1ccc(-c2ccnc3c2ccc2c(-c4ccccc4)ccnc23)cc1.c1ccc(-c2ccnc3c2ccc2c(-c4ccccc4)ccnc23)cc1`, the growth is 45.7%.

`CCCCCCCCCCCCSC(=N)N`: the growth is -5.2% (active).

Take `COc1cccc2c1C(=O)c1c(O)c3c(c(O)c1C2=O)C[C@@](O)(C(=O)CO)C[C@@H]3OC1CC(OC(C)=O)C(OC(C)=O)C(C)O1` (stereo not given in full): the growth was -12.5% (active).

As to `Clc1ccccc1C(c1ccccc1)(c1ccccc1)n1ccnc1`, the growth is 31%.

`CC(/C=N/NC(N)=S)Cc1ccc(C(C)C)cc1` (stereo not given): the growth is 74.2%.

As for `CCCc1cc(=O)oc2c3c(c4c(c12)OC(C)(C)CC4)OC(C)[C@H](C)[C@@H]3O` (stereo not given in full), the growth was 102%.

Regarding `CN(C)CCN(C)CC(C)(C)C(=O)/C=C/c1ccc(Cl)c(Cl)c1`, the growth was -92% [100 µM] (active).

With `Nc1ccc(Oc2ccccc2)c(Cl)c1`, the growth was 94.6%.

For `N#CC(=C1SCS1)[N+](=O)[O-]`, the growth was -1.46% (active).

`O=[N+]([O-])c1ccc(Oc2ccccc2Cl)c([N+](=O)[O-])c1`: the growth was 86.2%.

`Cc1ccc2cccc(OC(=O)Nc3cccc(C(F)(F)F)c3)c2n1`: the growth is 85.5%.
